According to the supplement of paper PMC11732987, “Enantioselective OTUD7B fragment discovery through chemoproteomics screening and high-throughput optimisation” (Communications Chemistry, 2025):

Assays:
Assay in all cases: log2 ratio of Biotin-Ahx-Ub-VS probe labelling (fragment/DMSO); higher = less target engagement (more negative = stronger competition), active = hit call of the paper (q ≤ 0.05, log2 ratio ≤ -1)
Details in all cases: compound concentration: 200 uM; treatment time: 3 h
USP42 = target: T1, USP42 (UniProt Q9H9J4)
T1 sequence (whole entry): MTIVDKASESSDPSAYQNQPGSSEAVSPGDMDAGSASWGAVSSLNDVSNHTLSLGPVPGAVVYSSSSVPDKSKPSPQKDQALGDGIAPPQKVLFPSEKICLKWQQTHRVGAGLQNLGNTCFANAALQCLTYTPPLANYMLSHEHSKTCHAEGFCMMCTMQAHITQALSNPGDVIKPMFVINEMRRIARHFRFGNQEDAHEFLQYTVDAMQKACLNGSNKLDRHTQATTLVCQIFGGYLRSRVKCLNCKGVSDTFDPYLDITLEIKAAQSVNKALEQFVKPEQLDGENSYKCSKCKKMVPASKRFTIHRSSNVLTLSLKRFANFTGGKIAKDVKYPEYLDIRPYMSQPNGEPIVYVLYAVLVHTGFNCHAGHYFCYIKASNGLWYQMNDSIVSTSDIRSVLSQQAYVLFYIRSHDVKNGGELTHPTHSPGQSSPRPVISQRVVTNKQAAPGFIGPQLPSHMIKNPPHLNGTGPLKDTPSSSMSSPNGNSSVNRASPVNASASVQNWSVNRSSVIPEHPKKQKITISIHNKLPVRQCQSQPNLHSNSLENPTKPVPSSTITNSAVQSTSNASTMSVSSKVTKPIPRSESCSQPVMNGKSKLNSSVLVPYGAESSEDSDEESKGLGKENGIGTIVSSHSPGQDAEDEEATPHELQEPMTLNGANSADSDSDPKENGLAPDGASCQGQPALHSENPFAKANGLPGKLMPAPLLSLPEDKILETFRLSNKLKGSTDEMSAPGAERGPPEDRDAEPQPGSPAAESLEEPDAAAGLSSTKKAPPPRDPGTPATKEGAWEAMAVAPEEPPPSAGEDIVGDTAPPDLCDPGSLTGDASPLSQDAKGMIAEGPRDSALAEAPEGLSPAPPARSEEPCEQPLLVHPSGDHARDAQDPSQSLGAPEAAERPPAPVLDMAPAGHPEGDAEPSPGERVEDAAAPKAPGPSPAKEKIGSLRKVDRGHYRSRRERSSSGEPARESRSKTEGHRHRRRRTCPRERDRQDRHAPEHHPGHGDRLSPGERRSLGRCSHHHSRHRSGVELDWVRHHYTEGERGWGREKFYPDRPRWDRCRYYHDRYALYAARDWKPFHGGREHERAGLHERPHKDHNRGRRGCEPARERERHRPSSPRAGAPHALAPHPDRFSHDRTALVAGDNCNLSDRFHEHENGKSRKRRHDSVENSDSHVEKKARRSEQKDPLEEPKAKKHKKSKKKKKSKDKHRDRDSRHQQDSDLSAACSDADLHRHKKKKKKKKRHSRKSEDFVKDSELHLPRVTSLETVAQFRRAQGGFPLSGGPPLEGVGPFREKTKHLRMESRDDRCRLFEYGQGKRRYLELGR
Summary of the method: (§1)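 HEK293T lysate (495 µg per sample, in Tris/CHAPS/IGEPAL buffer with protease inhibitors) was treated in triplicate with fragment at 200 µM or with DMSO for 3 h. It was then treated with Biotin-Ahx-Ub-VS (0.5 µM final) for 1 h. Labelled DUBs were NeutrAvidin-enriched, digested with LysC and trypsin, and run by diaPASEF LC-MS/MS. Spectronaut label-free quantities were global-median-normalised. Values are average log2 ratios fragment/DMSO by unpaired t-test, using proteins with ≥2 unique peptides.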

USP46 = USP46 (UniProt P62068)
Summary of the method: as §1

USP47 = target: T2, USP47 (UniProt Q96K76)
T2 sequence (whole entry): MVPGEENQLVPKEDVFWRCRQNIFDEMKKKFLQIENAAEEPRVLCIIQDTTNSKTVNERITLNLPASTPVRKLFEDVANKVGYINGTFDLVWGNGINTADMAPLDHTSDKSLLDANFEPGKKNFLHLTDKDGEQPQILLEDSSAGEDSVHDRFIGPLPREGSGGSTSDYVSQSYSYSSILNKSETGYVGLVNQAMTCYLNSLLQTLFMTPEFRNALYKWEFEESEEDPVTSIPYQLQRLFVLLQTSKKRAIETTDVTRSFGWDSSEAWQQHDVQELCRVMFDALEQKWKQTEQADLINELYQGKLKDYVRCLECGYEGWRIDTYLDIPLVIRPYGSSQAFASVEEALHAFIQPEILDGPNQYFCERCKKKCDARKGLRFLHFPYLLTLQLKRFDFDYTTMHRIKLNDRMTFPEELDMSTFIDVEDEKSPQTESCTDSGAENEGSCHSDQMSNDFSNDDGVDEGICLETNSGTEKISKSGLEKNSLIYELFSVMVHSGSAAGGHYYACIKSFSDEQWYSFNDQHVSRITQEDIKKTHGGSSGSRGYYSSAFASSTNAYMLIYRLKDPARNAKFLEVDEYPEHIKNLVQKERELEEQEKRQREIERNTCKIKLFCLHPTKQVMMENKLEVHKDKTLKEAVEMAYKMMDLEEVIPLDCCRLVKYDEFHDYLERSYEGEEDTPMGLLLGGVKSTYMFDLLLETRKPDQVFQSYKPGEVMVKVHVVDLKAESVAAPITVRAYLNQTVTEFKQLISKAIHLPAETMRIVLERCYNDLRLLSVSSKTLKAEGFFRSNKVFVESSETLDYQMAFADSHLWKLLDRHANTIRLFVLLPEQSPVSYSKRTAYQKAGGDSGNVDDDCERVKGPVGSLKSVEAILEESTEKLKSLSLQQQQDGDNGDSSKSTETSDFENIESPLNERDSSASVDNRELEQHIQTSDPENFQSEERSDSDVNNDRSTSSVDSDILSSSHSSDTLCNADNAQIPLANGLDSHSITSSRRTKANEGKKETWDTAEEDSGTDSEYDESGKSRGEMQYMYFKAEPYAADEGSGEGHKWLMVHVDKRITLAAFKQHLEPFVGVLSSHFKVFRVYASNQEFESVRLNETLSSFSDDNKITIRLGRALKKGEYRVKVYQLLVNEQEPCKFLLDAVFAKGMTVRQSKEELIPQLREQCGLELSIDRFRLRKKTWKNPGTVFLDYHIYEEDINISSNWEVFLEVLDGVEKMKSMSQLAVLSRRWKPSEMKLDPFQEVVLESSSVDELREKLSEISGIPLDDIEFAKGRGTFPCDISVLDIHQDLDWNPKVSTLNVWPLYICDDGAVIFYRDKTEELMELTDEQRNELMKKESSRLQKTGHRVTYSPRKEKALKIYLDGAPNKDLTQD
Summary of the method: as §1

USP48 = target: T3, USP48 (UniProt Q86UV5)
T3 sequence (whole entry): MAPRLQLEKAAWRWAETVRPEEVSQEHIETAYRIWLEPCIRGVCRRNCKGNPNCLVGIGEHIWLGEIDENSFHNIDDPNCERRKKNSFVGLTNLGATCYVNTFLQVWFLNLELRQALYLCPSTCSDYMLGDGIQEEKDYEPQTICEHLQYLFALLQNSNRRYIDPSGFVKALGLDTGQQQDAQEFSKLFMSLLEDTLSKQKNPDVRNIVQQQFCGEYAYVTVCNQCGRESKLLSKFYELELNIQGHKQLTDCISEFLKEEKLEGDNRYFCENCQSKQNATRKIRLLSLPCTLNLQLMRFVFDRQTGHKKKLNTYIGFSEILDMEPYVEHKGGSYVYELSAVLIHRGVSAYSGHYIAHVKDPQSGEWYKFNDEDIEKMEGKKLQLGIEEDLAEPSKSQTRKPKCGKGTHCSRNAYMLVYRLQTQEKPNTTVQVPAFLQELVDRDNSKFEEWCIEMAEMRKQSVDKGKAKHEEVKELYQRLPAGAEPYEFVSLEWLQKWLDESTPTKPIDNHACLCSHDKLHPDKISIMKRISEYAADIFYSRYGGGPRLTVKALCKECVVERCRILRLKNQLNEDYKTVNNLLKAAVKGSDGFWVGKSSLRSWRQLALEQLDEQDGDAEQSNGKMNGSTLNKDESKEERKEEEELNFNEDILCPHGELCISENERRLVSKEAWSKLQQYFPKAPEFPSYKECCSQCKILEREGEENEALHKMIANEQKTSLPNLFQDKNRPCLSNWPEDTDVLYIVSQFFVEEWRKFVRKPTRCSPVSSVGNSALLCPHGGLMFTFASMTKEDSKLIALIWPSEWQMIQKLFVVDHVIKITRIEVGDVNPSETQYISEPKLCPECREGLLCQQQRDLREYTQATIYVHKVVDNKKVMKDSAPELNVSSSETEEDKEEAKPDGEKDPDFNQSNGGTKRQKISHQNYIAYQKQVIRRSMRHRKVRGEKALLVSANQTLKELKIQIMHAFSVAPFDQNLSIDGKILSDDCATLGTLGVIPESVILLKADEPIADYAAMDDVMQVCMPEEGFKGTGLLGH
Summary of the method: as §1

USP5 = target: T4, USP5 (UniProt P45974)
T4 sequence (whole entry): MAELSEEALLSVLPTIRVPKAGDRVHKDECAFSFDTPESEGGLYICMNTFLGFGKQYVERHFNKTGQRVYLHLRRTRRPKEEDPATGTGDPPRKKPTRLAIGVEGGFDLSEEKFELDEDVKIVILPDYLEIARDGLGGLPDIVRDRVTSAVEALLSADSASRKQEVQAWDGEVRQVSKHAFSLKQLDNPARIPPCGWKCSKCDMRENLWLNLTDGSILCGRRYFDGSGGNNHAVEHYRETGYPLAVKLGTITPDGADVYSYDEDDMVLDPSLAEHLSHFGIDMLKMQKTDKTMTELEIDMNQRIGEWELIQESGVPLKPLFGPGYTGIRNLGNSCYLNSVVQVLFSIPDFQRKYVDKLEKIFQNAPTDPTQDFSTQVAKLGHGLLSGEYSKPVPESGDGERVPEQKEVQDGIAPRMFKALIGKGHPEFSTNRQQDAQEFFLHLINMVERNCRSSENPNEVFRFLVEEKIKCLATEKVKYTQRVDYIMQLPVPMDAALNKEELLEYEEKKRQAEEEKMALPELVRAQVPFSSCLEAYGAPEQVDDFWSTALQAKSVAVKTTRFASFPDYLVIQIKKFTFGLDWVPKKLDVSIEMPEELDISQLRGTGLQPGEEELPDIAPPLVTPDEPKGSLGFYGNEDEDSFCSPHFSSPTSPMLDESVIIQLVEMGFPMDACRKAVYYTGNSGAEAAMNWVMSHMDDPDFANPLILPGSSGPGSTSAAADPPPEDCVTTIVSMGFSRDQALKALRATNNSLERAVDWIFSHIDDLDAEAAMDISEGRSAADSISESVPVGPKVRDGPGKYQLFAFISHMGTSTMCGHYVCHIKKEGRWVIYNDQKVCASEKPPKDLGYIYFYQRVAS
Summary of the method: as §1

USP54 = USP54 (UniProt Q70EL1)
Summary of the method: as §1

USP7 = USP7 (UniProt Q93009)
Summary of the method: as §1

USP8 = target: T5, USP8 (UniProt P40818)
T5 sequence (whole entry): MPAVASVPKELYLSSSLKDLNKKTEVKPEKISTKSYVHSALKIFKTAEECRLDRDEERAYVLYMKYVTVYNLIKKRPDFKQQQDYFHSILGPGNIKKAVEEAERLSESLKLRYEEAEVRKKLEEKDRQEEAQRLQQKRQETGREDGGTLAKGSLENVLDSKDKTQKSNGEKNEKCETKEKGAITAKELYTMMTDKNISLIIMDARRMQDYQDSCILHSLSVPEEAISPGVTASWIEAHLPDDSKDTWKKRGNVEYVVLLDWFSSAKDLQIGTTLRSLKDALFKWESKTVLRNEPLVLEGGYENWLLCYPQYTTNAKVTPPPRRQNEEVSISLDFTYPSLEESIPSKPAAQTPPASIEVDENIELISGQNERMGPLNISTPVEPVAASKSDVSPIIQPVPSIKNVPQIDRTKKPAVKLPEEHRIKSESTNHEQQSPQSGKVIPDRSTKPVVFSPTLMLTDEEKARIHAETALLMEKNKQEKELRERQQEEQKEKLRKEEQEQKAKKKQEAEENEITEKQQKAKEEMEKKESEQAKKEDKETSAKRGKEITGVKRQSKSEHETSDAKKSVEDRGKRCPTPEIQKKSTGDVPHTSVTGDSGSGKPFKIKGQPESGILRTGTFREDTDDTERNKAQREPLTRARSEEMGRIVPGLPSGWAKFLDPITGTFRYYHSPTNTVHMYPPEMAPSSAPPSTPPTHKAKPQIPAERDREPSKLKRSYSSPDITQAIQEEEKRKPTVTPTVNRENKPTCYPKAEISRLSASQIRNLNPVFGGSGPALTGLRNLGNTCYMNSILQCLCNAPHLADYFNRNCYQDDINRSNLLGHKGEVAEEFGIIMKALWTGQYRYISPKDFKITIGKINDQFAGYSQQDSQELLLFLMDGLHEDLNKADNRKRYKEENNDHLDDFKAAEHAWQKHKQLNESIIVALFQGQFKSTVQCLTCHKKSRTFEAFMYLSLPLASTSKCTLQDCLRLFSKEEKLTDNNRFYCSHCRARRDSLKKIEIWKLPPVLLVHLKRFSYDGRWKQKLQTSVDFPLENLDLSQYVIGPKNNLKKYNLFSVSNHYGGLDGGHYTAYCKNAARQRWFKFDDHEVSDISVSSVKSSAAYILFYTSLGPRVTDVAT
Summary of the method: as §1

USP9X = USP9X (UniProt Q93008)
Summary of the method: as §1

UniProt O00487 = target: UniProt O00487
Summary of the method: as §1

Measured: log2 ratio of Biotin-Ahx-Ub-VS probe labelling

Chain of UniProt O00487 (O00487 whole entry): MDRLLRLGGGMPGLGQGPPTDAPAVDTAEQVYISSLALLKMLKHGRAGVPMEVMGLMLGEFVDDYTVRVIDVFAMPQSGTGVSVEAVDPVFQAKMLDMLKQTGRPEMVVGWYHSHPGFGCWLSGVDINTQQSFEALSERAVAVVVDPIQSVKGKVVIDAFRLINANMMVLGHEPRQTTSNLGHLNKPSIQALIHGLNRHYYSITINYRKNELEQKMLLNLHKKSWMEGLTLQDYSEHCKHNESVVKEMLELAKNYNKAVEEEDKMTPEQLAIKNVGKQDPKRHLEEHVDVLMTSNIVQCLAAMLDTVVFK
Chain of USP9X (Q93008 whole entry): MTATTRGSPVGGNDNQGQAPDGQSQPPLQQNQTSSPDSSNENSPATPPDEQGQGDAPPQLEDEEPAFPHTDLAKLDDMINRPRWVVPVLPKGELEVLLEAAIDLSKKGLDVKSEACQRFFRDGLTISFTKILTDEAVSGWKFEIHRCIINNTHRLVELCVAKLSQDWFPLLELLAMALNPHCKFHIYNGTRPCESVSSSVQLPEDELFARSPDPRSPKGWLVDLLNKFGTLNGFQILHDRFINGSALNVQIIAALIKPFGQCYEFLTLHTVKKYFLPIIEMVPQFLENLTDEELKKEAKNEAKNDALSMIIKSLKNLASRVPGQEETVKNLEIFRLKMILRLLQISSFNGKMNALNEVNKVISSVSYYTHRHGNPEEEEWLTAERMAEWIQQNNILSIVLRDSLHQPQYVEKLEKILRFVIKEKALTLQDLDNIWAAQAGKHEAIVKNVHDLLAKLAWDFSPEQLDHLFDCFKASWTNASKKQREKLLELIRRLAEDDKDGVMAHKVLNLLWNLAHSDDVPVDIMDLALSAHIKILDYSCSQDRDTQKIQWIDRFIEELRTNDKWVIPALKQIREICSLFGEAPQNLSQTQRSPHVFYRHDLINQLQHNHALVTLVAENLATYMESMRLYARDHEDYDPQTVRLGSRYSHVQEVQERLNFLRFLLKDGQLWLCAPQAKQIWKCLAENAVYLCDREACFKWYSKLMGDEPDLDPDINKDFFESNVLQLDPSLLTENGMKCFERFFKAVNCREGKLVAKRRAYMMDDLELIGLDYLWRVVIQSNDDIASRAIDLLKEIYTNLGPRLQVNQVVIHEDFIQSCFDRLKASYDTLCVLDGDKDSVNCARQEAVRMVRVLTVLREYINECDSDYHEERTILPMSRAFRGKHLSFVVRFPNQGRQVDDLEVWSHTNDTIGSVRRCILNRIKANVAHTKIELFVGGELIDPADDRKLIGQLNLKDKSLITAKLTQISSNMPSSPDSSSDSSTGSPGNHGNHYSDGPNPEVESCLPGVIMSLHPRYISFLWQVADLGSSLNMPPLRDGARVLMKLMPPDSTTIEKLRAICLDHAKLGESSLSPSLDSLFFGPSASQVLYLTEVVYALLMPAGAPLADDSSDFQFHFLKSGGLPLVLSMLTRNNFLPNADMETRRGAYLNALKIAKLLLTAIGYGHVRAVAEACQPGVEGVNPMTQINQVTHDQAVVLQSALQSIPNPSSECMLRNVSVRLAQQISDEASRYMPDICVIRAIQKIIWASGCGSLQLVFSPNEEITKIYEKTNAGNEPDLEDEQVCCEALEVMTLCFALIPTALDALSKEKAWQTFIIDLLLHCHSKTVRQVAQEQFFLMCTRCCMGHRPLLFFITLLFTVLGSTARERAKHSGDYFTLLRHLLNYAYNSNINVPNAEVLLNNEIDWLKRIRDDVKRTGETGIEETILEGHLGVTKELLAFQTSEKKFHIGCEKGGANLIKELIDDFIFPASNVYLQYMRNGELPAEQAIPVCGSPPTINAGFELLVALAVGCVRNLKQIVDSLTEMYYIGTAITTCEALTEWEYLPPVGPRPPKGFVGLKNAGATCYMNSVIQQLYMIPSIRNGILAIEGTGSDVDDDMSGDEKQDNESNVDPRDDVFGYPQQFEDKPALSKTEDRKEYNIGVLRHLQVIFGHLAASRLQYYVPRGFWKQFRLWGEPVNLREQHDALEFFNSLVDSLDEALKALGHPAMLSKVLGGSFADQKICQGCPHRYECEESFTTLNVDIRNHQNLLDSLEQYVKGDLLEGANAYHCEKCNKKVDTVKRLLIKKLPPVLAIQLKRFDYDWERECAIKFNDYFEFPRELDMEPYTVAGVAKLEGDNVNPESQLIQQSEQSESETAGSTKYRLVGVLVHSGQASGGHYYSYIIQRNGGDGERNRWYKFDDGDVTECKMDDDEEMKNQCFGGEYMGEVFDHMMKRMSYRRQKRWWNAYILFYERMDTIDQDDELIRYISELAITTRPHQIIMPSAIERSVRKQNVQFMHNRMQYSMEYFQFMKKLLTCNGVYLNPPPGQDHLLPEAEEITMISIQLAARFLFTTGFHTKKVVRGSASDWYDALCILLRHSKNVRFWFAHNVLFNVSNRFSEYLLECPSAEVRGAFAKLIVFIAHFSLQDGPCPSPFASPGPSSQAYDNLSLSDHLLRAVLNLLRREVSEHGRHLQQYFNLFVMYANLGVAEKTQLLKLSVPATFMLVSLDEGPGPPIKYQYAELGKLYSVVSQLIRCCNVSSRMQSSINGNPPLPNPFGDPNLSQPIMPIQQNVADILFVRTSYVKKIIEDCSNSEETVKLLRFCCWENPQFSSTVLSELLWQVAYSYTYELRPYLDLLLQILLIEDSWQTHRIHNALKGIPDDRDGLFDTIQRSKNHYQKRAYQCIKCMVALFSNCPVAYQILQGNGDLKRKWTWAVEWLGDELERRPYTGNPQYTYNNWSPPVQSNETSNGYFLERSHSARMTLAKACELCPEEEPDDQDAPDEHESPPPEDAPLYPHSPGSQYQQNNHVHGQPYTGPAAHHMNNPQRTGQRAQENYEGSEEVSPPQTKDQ
Chain of USP7 (Q93009 whole entry, looked up): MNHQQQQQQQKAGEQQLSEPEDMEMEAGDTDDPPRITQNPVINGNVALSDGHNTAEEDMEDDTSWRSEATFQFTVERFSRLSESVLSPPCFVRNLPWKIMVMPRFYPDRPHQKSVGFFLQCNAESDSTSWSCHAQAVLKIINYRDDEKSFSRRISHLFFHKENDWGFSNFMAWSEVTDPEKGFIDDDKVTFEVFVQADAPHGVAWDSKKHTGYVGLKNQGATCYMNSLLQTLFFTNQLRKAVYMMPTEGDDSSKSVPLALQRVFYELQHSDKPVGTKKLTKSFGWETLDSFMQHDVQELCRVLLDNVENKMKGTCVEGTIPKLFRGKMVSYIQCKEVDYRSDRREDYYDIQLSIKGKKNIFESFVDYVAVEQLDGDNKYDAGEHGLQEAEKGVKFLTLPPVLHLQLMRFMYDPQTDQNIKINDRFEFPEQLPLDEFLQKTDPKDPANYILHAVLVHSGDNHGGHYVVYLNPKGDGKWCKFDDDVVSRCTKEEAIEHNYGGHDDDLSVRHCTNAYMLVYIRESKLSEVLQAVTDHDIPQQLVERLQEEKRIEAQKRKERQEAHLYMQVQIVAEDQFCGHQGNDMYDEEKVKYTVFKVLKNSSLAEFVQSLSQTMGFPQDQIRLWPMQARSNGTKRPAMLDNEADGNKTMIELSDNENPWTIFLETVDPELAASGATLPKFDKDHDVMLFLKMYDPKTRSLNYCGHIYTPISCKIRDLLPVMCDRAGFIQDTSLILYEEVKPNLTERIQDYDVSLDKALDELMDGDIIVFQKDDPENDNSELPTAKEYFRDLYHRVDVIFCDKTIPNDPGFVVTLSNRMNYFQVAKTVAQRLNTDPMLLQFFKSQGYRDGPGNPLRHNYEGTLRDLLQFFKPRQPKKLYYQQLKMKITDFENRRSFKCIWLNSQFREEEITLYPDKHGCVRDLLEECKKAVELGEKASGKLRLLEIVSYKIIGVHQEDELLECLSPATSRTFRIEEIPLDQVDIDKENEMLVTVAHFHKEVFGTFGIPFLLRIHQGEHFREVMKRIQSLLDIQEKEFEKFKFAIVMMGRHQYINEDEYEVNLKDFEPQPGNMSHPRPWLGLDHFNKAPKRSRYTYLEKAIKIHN
Chain of USP46 (P62068 whole entry): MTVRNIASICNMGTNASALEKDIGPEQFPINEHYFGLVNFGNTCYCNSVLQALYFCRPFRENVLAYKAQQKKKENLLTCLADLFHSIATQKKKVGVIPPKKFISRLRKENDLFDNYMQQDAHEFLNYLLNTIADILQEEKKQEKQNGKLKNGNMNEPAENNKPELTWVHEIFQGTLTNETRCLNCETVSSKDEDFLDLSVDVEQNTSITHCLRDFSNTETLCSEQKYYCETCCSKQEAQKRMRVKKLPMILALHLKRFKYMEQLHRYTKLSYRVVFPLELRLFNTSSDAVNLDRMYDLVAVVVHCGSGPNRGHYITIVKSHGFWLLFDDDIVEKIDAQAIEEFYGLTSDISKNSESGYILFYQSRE

CCCn1nccc1NC(=O)CCl
inactive: USP42 0.302 | USP46 -0.137 | USP47 -0.323 | USP48 -0.124 | USP5 -0.757 | USP54 0.705 | USP7 -0.254 | USP8 -0.318 | USP9X -0.239 | UniProt O00487 -0.102
